# High-throughput results (PubChem BioAssay)
# Shown are actives, neighbours in structure and some others; about 7.4% of the full set was active somewhere.
# SNCA expr inhib: reduces expression of the alpha-synuclein gene; HEK-293 SNCA-luciferase knock-in, luminescence, 24 h; Potency, µM (top dose mostly 57.2 µM), for the others: top-dose activity change, negative = inhibition, actives largely listed as inhibitors; hit rate 0.17% among 140,000; AID 1671194;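 also: plate controls were DMSO cells for no effect and cell-free wells for full effect; nearly all actives have a fitted effect of over 45% in size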
# NPR1 antag: blocks ANP-stimulated signaling of human Npr1 receptor; P16066; HEK293 hNpr1 GloSensor cGMP, ANP-stimulated luminescence; Potency, µM (top dose mostly 46.3 µM), inactives show top-dose activity change, negative = inhibition, hits mostly inhibitors; hit rate 1.6% among 76,000; AID 1347048; calls by dose curve; also: nearly all actives have a fitted effect of over 60% in size
# Target sequence (P16066 whole entry, looked up): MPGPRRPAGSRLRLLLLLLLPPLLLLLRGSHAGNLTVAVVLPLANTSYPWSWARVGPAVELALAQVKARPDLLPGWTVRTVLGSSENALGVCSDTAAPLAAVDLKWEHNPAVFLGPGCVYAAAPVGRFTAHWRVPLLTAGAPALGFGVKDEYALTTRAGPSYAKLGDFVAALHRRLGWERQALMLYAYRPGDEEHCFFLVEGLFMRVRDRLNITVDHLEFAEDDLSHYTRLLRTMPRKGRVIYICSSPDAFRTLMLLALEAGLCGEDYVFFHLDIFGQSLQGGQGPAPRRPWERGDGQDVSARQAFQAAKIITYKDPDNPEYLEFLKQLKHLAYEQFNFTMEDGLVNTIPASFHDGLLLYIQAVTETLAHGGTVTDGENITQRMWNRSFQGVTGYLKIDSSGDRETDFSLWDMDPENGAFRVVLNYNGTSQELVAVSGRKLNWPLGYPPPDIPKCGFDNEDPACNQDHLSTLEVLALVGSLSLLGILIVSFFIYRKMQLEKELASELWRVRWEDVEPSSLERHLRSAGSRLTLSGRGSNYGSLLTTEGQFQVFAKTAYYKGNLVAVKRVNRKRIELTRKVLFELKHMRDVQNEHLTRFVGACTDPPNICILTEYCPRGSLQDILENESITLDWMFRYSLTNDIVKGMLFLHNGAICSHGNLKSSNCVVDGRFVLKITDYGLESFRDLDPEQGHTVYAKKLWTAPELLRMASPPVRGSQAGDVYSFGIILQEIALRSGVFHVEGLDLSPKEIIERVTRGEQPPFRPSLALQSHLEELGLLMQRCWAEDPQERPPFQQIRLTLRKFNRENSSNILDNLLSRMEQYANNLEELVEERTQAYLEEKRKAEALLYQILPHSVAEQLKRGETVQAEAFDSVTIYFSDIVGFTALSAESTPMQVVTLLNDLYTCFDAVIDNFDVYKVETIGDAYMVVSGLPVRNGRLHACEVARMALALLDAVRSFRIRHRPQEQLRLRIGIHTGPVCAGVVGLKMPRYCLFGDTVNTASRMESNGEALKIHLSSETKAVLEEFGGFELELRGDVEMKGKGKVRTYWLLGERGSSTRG
#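 Compound pre-incubated 30 min at room temperature on GloSensor-loaded HEK293 cells stably carrying hNpr1 and the pGS-40F cGMP biosensor. Stimulation uses hNppA at 0.1 nM final; luminescence is taken at baseline and 20 min post-agonist.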
# NIH3T3 tox: NIH 3T3 cell cytotoxicity | NIH 3T3 viability, CellTiter-Glo ATP luminescence, 48-72 h | Potency, µM (series often up to 96.7 µM), inactives show at the highest dose activity change, negative = cytotoxicity, usual class: inhibitors | hit rate 4.3% among 94,000 | AID 1345082; also: nearly all actives have a fitted effect of over 55% in size
#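 NIH 3T3 cells at 400 cells/well received 23 nL of compound by pintool and were incubated 48 or 72 h at 37 °C. Viability was read as ATP-coupled CellTiter-Glo luminescence.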
# Luciferase inh: Photinus pyralis luciferase inhibition. purified P. pyralis luciferase, luminescence, biochemical. Potency, µM (doses to about 115 µM), actives largely listed as inhibitors. hit rate 2.5% among 76,000; also: nearly all actives have a fitted effect of over 65% in size
#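 FLuc 10nM, D-luciferin 10uM, ATP 10uM, Mg acetate 10mM, Tris acetate pH 7.5, Tween/BSA; cpd qHTS; enzyme added last; CCD luminescence.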
# HEK cytotox: kills HEK 293 cells. Potency, µM (titrated, usually from 115 µM), for inactives: at the top dose activity change, negative = cytotoxicity, hits mostly inhibitors. AID 1345083. hit rate 6.6% among 94,000. HEK 293 viability, ATP luminescence (CellTiter-Glo), 48-72 h; also: nearly all actives have a fitted effect of over 60% in size
#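 Cells seeded first (HEK 293, 250 cells/well), then compound added by pintool. Incubation ran 48 or 72 hr at 37 degree Celsius. CellTiter-Glo was added and luminescence imaged after 10 min at room temperature.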
# HEK293 viab: counter-screen for SNCA expression inhibitors: cell viability. hit rate 0.12% among 150,000. HEK-293-SNCA-luc viability, GF-AFC fluorescence, 24 h. AID 1671193. Potency, µM (doses to about 57.1 µM), for inactives: at the highest dose activity change, negative = cytotoxicity, most hits filed as cytotoxic;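 also: 0% = DMSO-treated cells and -100% = medium-only wells without cells; nearly all actives have a fitted effect of over 30% in size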
#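 Cytotoxicity counterscreen: after 24 h compound treatment of genome-edited SNCA-luciferase HEK-293 cells, live-cell protease substrate GF-AFC read by fluorescence after 30 min; activity scaled between DMSO (0%) and medium-only (-100%), curves Hill-fitted.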
# * hit, by the source's call; i = inactive; ? = inconclusive; . = no result given; ! = a repeat was not active; [ ] = dose if it differs, or a comment. Unless noted, calls follow the shape of the dose curve; as a rule, active = well fitted curve in the direction sought with a large enough effect; inconclusive = small, poorly fitted or top-dose-only effect, or another doubt; inactive = no such curve, though single readings can be large; an effect the other way counts as inactive or inconclusive. Unless noted, % is scaled to controls: 0 for no effect and ±100 for the full control effect; potency is read from the fitted curve at half-maximal effect.
SMILES,SNCA expr inhib,NPR1 antag,NIH3T3 tox,Luciferase inh,HEK cytotox,HEK293 viab
Cc1ccc(C(=O)N2CCCC(c3nc(CCOCC4CC4)no3)C2)s1 (stereo not given),-7%,.,?,.,?,-9%
Cc1ccc(C(=O)N(CC(C)C)CC2CN(C(=O)Nc3cccc(Cl)c3)CCO2)cc1 (stereo not given),-3%,-13%,?,i,40µM*,-28%
Cc1ccc(C(=O)N[C@H]2C[C@@H](c3nc(-c4ccc5c(c4)OCO5)no3)N(C)C2)cc1,23%[87.6 µM],-1%[70.6 µM],79µM*,i,?,-18%[87.6 µM]
COc1ccccc1CN(Cc1ccccc1C)C(=O)[C@H]1CCC[C@H](O)C1,-13%,2%,-20%,i,22µM*,-17%
CC1(C)[C@H]2CC[C@@H](CNC(=O)c3cccc(Cl)c3)[C@@H]1C2,-8%[87.6 µM],2%[70.6 µM],?,i,79µM*,-5%[87.6 µM]
CC1(c2ccccc2)N(Cc2ncccn2)C(=O)OC12CCN(Cc1cccc(OC(F)(F)F)c1)CC2 (stereo not given),-52%,-8%,40µM*,i,50µM*,-28%
CC1=C[C@@H](CN(C)CCN(C)C)[C@H](C(C)C)C[C@H]1Cc1nnc(-c2ccccc2)o1,?,2%[70.6 µM],28µM*,i,45µM*,?
CNC(=O)C1CCCN1Cc1cccc(-c2cccc(OC)c2)c1 (stereo not given),-5%,.,?,.,?,0%
O=C(NC1CC1)c1cn2cc(-c3ccc(F)cc3)sc2n1,45%[87.6 µM],.,?,.,?,9%[87.6 µM]
COc1ccc(C(=O)N2CCCC(N3C(=O)c4c(c(C)nn4-c4ccccc4)C3C)C2)cc1 (stereo not given),.,.,14µM*,.,?,.
CC1(CCCCN2CCOCC2)COc2ccc(C(=O)Nc3ccc4[nH]ccc4c3)cc2N1 (stereo not given),?,?,-29%,i,?,1%
Fc1ccc(-c2cc(CC3(NCc4ccc5c(c4)OCO5)COC3)no2)cc1,-27%[87.6 µM],-10%[70.6 µM],?,i,?,-6%[87.6 µM]
O=C(Nc1ccccc1)NC1CCN(Cc2ccc(-c3ccsc3)cc2)C1 (stereo not given),1%,.,?,.,?,1%
O=C(C1CCCN1C(=O)Nc1ccccc1)N1CCC(c2nc3ccncc3[nH]2)CC1 (stereo not given),?,.,-6%,.,i,8%
CNC(=O)C(=O)N1C[C@H](C(=O)NC)[C@H]2c3ccccc3N(CCOC)C(=O)[C@]21C,-2%[25.6 µM],.,?,.,?,9%[23.9 µM]
CC(C)(C)C1CCC2(CC1)NC(=O)N(CC(=O)Nc1ccc(F)cc1F)C2=O (stereo not given),3%,-7%,-42%,i,?,0%
CC(C)Cc1cc(CC2(NCc3ccccc3O)COC2)no1,-11%[87.6 µM],3%[70.6 µM],?,i,?,-9%[87.6 µM]
Cc1ccc(-c2ccccc2CN2CCN(C(=O)c3ccccc3C)CC2)cc1Cl,8%,.,?,.,?,-17%[12.5 µM]
CCCc1noc(-c2cn(C3CCN(C(=O)c4cccc(N(C)C)c4)CC3)nn2)n1,18%,-24%,-27%,i,-29%,-4%
CC(C)Oc1ccc(CN2CCC(CO)(Cc3ccccc3Cl)CC2)cc1CO,-20%,0%,25µM*,i,?,-4%
COc1ccccc1NC(=O)c1cc(-c2ccccc2C(F)(F)F)nc2c1cnn2C,.,.,?,.,45µM*,.
O=C(NCCN1CCOCC1)c1cn2cc(-c3ccccc3)sc2n1,108%,.,-29%,.,-13%,-3%
O=C(c1ccccc1F)N1CCC(c2nn(-c3ccccn3)c(=O)[nH]2)CC1,11%,.,-14%,.,-7%,-6%
COc1ccc(C(=O)N2CCCC2C(=O)N2CCC(N3Cc4cccn4C3=O)CC2)cc1 (stereo not given),-11%,.,-33%,.,-18%,-10%
COCC(=O)NC1CCN(Cc2cccc(-c3cccs3)c2)CC1,?,.,?,.,?,1%[12.5 µM]
SMILES,SNCA expr inhib,NPR1 antag,NIH3T3 tox,Luciferase inh,HEK cytotox,HEK293 viab
CNC(=O)c1cc(C)nc2onc(C3CCN(C(=O)c4cccnc4)C3)c12 (stereo not given),.,.,-5%,.,3%,.
Cc1ccccc1C(=O)N1CCCCC12Cc1ccccc1NC2=O (stereo not given),-1%[87.6 µM],15%[70.6 µM],?,i,112µM*!,4%[87.6 µM]
O=C(NCc1cccs1)c1ccc2nccn2c1,95%[87.6 µM],1%[70.6 µM],-28%[138 µM],40µM*,3%[172 µM],-9%[87.6 µM]
O=C(NC1CC1)C1CCCCN1Cc1ccc(-c2cccs2)cc1 (stereo not given),-9%,.,?,.,45µM*,8%[12.5 µM]
CCc1nc2c(c(-c3ccc(O)cc3)n1)CN(C(=O)c1cccc(Cl)c1)CC2,13%,.,-28%,.,-10%,3%
CN1Cc2ccc(Nc3ccccc3)nc2C(C)(C(=O)NCc2ccc3c(c2)OCO3)C1 (stereo not given),-5%[87.6 µM],-15%[70.6 µM],50µM*,i,79µM*,-10%[87.6 µM]
O=C(NCCc1ccccc1F)c1ccc2nnc(Cc3ccc(Cl)cc3)n2c1,67%,.,?,.,?,-16%
CCOC(=O)C1CCN(C(=O)c2nc3sccn3c2-c2ccc(C(F)(F)F)cc2)CC1,-4%,.,?,.,-26%,?
CCOC(=O)C1(Cc2cccc(OC)c2)CCCN(C(=O)CCn2ccnc2C)C1 (stereo not given),13%,0%,-16%,i,-28%,4%
COc1ccc(Nc2cc3c(cn2)CN(CCc2ccccc2)CCN3)cn1,?,-7%[70.6 µM],50µM*,i,63µM*,?
Cc1noc(C)c1[S+](=O)([O-])N1CCCC(C(=O)N2CCC(N3CCCC3=O)CC2)C1 (stereo not given),-13%,.,-22%,.,-13%,4%
O=C1NC(=NC2CCCC2)C2(CCCN(CC3CCCCC3)C2)N1c1cc(F)cc(F)c1 (stereo not given),-16%,.,28µM*,.,35µM*,?
O=C(Nc1ccc(Cl)cc1)N1CCN(C(=O)c2cccc(-c3ccccn3)c2)CC1,-15%,.,?,.,?,-3%[12.5 µM]
COc1ccc(-c2nnc(C[C@@H]3C[C@@H](C(C)C)[C@H](CNCc4ccncc4)C=C3C)o2)cc1,-14%,?,?,i,25µM*,?
CC(=O)N1CCC2(CC1)CN(C(=O)c1ccc(Cl)cc1)CCO2,26%,.,i,.,?,-4%
O=C(NCc1cccc(F)c1)C1CN(C2CCCCC2)C(=O)N1 (stereo not given),-19%[87.6 µM],.,-22%[138 µM],.,-29%[172 µM],6%[12.5 µM]
Cc1ccc(-n2nc(C)c([C@@H]3C=C[C@@H](NC(=O)CC(C)(C)CC(=O)O)C3)c2C)cc1Cl,43%,-8%,?,i,-19%,3%
